Source: PubChem BioAssay AID651815 (National Center for Advancing Translational Sciences (NCATS), 2012)
The whole screen tested about 2,100 compounds, of which about 1,100 (52%) were called active. Another 29% or so got no clear call; they are omitted. The set was probably picked from earlier hits. This is one part of the list. Unmarked numbers belong to inactive results. Calls follow the shape of the dose curve; as a rule, active = well fitted inhibition curve with a large enough effect; inconclusive = small, poorly fitted or top-dose-only effect; inactive = no such curve, though single readings can be large or run the other way.

target: DNA dC->dU-editing enzyme APOBEC-3F (Homo sapiens) (UniProt Q8IUX4); assay: qHTS for inhibitors of Vif-A3F interactions: Cherry picks counterscreen; conditions: HeLa A3F-eYFP/Vif cells, eYFP fluorescence, 24 h; series mostly up to 46.1 µM; activity, negative = inhibitor: at the top concentration; also: nearly all actives have a fitted effect of over 65% in size
Sequence (Q8IUX4 whole entry, looked up): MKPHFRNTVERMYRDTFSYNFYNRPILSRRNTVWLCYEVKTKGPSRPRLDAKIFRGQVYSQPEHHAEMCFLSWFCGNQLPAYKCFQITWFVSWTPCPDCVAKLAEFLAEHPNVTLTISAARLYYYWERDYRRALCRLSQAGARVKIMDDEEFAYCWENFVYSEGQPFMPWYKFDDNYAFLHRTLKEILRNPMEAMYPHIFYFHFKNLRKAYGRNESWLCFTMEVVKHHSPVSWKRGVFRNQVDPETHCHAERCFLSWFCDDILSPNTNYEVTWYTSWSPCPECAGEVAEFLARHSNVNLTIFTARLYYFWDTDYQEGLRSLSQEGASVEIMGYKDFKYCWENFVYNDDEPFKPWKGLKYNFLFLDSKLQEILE
Source text: The recent discovery and characterization of host restriction factors, which provide a potent defense to invading retroviruses, has provided new targets for antiviral drug development. APOBEC3G (A3G) and APOBEC3F (A3F) are potent cytidine deaminases that block HIV-1 replication; HIV-1 expresses the Vif protein, which counteracts A3G and A3F by binding to them and inducing their proteasomal degradation. The Vif-A3G and Vif-A3F interactions provide two potential targets for development of small molecules which can interfere with the ability of Vif to degrade A3G or A3F. […] To identify inhibitors that can interfere with Vif mediated degradation of A3G and A3F, we have developed Hela cell lines that stably express A3G or A3F tagged with eYFP at the C-terminal end (A3G-eYFP or A3F-eYFP, respectively) and Vif. In the absence of an inhibitor, Vif induces degradation of A3G-eYFP and A3F-eYFP, and the cells are not fluorescent. In the presence of an inhibitor, it is expected that Vif will be unable to degrade A3G-eYFP and/or A3F-eYFP, resulting in an increase in yellow fluorescence. In this counterscreen assay, Vif A3F was screened against the cherry picks ordered from the MLSMR. NIH Chemical Genomics Center [NCGC] NIH Molecular Libraries Probe Centers Network [MLPCN] MLPCN Grant: MH093245 Assay Submitter (PI): Vinay Pathak, National Cancer Institute
A3F-Vif cells were harvested from T225 flask and resuspended in phenol free OPTI-MEM medium with 5% FBS. Then 5 uL of 140,000 cells/mL resuspended cells was dispensed into each well of low base Aurora COC 1,536-well plates (black walled, clear bottom) using a Multidrop Combi dispenser. After overnight culture at 37 deg C with 5% CO2, a total of 23 nL of compounds at 5 selected concentrations from the NPC or positive control (2 mM stock of MG132) in DMSO was transferred to each well of the assay plate using a pintool (Kalypsys, San Diego, CA), and the plates were further incubated at 37 deg C with 5% CO2 for 24 hours. After that, the plates were measured on Acumen Explorer (TTP Lab Tech). The fluorescence was detected by 488 nm/Ex and […].
% is scaled to controls: 0 for no effect and ±100 for the full control effect; potency is read from the fitted curve at half-maximal effect.

Structure (SMILES)	activity, negative = inhibitor	Potency
O=C1S/C(=C/c2ccc(N3CCOCC3)o2)C(=O)N1Cc1c(F)cccc1Cl		2.23 µM (active)
CC1=Nc2ccc(C)cc2/C1=C/c1c(N)n2oc(C)cc2nc1=O		20.6 µM (active)
NNC(=S)Nc1c(F)cc(F)cc1Br	-2.67%	
O=C(/C=C/c1ccncc1)c1cc(Cl)ccc1O	-16.9%	
CCOC(=S)SCC(=O)N1CCc2cc(OC)ccc2C1C1C(=O)CCCC1=O (centres undefined)		15.8 µM (active)
COCCN1C(=O)/C(=C/c2ccc(N3CCCC3)cc2)SC1=S		5.17 µM (active)
O=C1c2cccc3c(N4CCCCC4)ccc(c23)C(=O)N1CCO		17.7 µM (active)
CSc1cccc(NC(=O)c2cc3c(COC(C)=O)cnc(C)c3oc2=O)c1	3.84%	
Fc1ccc(COc2ccc3ccccc3c2CNc2nn[nH]n2)cc1		19.8 µM (active)
CCCCCCc1cc2cc(-c3nnc(-c4ccccc4OC)o3)c(=O)oc2cc1O		1.98 µM (active)
CC(C)(C)OC(=O)NC(Cc1ccccc1)C(=O)N1CCC(C(=O)NCC(=O)Nc2ccc(F)cc2)CC1 (centres undefined)		23.1 µM (active)
CCCC(=O)NC(c1ccc(OC)cc1)c1ccc2cccnc2c1O (centres undefined)	-1.01%	
Cc1cccc(-n2c(N)c(-c3nc4ccccc4n3C)c3nc4ccccc4nc32)c1	-9.95%	
O=Nc1ccc(O)c2ncccc12	-23.5% [at 36.9 µM]	
O=C(NCc1cc(C(F)(F)F)ccc1Cl)c1cccc2c1C(=O)c1ccc(N3CCC(Cc4ccccc4)CC3)cc1S2(=O)=O		14 µM (active)
Cc1cc(/C=C/c2ccnc3ccccc23)ccc1N		16.4 µM (active)
COc1ccc(N=Cc2c(O)c3ccccc3n2C(C)=O)cc1		16.4 µM (active)
Cc1ccccc1C1CC(c2cccs2)=NN1S(C)(=O)=O (centres undefined)	-23.5%	
CCOC(=O)c1cc(-c2ccccc2C)n(CC2CC(c3ccc(OC)cc3)=NO2)n1 (centres undefined)	10.9% [at 36.9 µM]	
COc1cc(OC)c(C2Nc3cccc4cccc(c34)N2)c(OC)c1	-0.514%	
COC(=O)CCC(=O)NC(=S)Nc1sc(C)c(C)c1C(N)=O		1.25 µM (active)
N#Cc1c(-c2ccc(F)cc2)c(-c2ccc(F)cc2)nn(CCO)c1=O		4.44 µM (active)
O=C1CCCN1c1ccc(S(=O)(=O)Nc2ccc3c(c2)OCCO3)cc1		3.96 µM (active)

Structure (SMILES)	activity, negative = inhibitor	Potency
Oc1sc(C=Nc2ccccc2)c2ccccc12		23.1 µM (active)
COc1ccc(C(=O)NC(=S)NCc2cccnc2)cc1Cl	6.65%	
O=C(Nc1nc(NC(=O)c2ccco2)n(-c2ccccc2)n1)c1ccccc1	2.57% [at 36.9 µM]	
CCOC(=O)c1c(NC(=O)c2ccc(S(=O)(=O)N3CCC(C)CC3)cc2)sc2c1CCN(C)C2		18.4 µM (active)
COCc1cc(C)nc(SCC(=O)Nc2ccc3[nH]c(=O)[nH]c3c2)c1C#N	-19.9%	
O=C(NC(=S)N1CCc2ccccc21)c1ccco1	-3.14%	
CC[n+]1ccc(/C=C/c2c[nH]c3ccccc23)cc1		1.84 µM (active)
O=C(COc1ccccc1)NC(=S)Nc1cccc2c(O)cccc12	-26.3% [at 36.9 µM]	
CCCn1c(C2CCCN2c2nc(-c3cccc(Br)c3)cs2)nc2ccccc21 (centres undefined)	8.29%	
C/C(=N\NC(=S)NC(C)C)c1ccc(C(C)(C)C)cc1	-3.08%	
CSc1ccccc1NC(=O)COC(=O)/C=C/c1ccco1	4.47%	
C=C1C(=O)O[C@H]2C1CC[C@@](C)(O)C13C=CC(C)(C21)C1(C3)C(=O)O[C@@H]2C3C(C)=CCC3[C@](C)(O)C[C@H](OC(C)=O)C21 (some centres undefined)		17.7 µM (active)
Cn1cccc1/C=C1\SC(=Nc2ccc(O)cc2)NC1=O		6.27 µM (active)
CN(C)c1ccc(/C=C/C(=O)c2c(O)c3ccccc3oc2=O)cc1		4.11 µM (active)
Cc1ccc(/C=C2/NC(=O)N(Cc3ccccc3F)C2=O)s1		4.11 µM (active)
CCCCn1c(N)c(N(Cc2ccccc2OC)C(=O)c2ccc([N+](=O)[O-])s2)c(=O)[nH]c1=O	-16.1%	
C=CCOC(=O)C1=C(C)NC(C)=C(C(=O)OCC=C)C1c1cn(-c2ccccc2)nc1-c1ccco1	-10.3% [at 36.9 µM]	
COc1cc(OC)c(OC)cc1/C=C1\CC(C)C/C(=C\c2cc(OC)c(OC)cc2OC)C1=O (centres undefined)		18.4 µM (active)
COc1ccc(OC)c(C2C=C(c3ccc(C)c(C)c3)Nc3nnnn32)c1 (centres undefined)		4.98 µM (active)
Cn1c(=S)c2[nH]c(SCCN3CCCC3)nc2n(C)c1=O	5.61%	
COc1cc2c3nnc(-c4ccccc4)c-3cn(Cc3ccccc3F)c2cc1OC		3.66 µM (active)
Cn1cccc1/C=C1\SC(=Nc2cccc(O)c2)NC1=O		17.7 µM (active)
Cc1ccc(C)c(NC(=O)Cn2cc(S(=O)(=O)Cc3cccc(Cl)c3)c3ccccc32)c1		6.51 µM (active)

Structure (SMILES)	activity, negative = inhibitor	Potency
C=CCN1C(=O)c2cccc3c(N4CCCCC4)ccc(c23)C1=O		16.4 µM (active)
O=c1c2ccccc2nc(/C=C/c2ccc([N+](=O)[O-])o2)n1CCCO		23.1 µM (active)
CC(/C=N/NC(=O)c1cc(-c2ccccc2)nc2ccccc12)=C\c1ccco1		3.14 µM (active)
CCOC1=C2CN(S(=O)(=O)c3ccc(C)cc3)[C@H](c3cccc4ccccc34)C[C@H]2C(C#N)(C#N)C(C#N)(C#N)C1	-5.71% [at 36.9 µM]	
N#Cc1ccc(-c2cccs2)nc1SCc1c(F)cccc1Cl		3.66 µM (active)
O=c1[nH]c(NCc2ccco2)nnc1Cc1ccccc1Cl		12.5 µM (active)
Cc1ccc(N/C(N)=N/c2nc(CSc3nnc(C)s3)cc(=O)[nH]2)c(C)c1		1.77 µM (active)
Cc1ccc(S(=O)(=O)Nc2cc(-c3nn(C)c(=O)c4ccccc34)ccc2N2CCOCC2)cc1		12.5 µM (active)
C=C(C)CNC(=S)N/N=C1\CCCCc2ccccc21	2.63%	
O=C(N/N=C/c1ccc(Cl)cc1)c1cc(-c2cccnc2)nc2ccccc12		4.44 µM (active)
CCOC(=O)C1C(=O)C=C(/C=C/c2ccc(N(C)C)cc2)CC1c1ccccc1 (centres undefined)		16.4 µM (active)
O=C1N/C(=N\N=C\c2ccco2)SC1Cc1ccccc1[N+](=O)[O-] (centres undefined)	8.96%	
Cc1ccc(CNC(=O)c2cccc3c2C(=O)c2ccc(N4CCC(C)CC4)cc2S3(=O)=O)cc1		14.6 µM (active)
Cc1ccc(-c2cc(C(=O)N/N=C/c3c[nH]c4ccccc34)[nH]n2)cc1		3.53 µM (active)
O=C(COc1ccc(C(=O)c2ccccc2)cc1)NCc1ccc(F)cc1		1.98 µM (active)
C=CCNC(=S)N/N=C/c1ccc(C)cc1C	-7.51%	
COC(=O)c1cc(Nc2nc3ccccc3nc2NS(=O)(=O)c2ccc(C)cc2)ccc1Cl		18.4 µM (active)
O=C(O)c1cc(-c2ccc(/C=C3/SC(=S)N(Cc4ccccc4)C3=O)o2)ccc1Cl		14.6 µM (active)
O=C(Nc1ccc([N+](=O)[O-])cc1)C(Cc1ccccc1)N1C(=O)c2cccc3cccc(c23)C1=O (centres undefined)		15.8 µM (active)
CC(=O)Nc1sc(/C(C#N)=C/c2ccc(Cl)c(Cl)c2)nc1-c1ccc(C)cc1		2.59 µM (active)
O=S(=O)(Nc1nc2n(n1)C(c1ccccc1)C=C(c1ccc(Cl)cc1)N2)c1ccccc1 (centres undefined)	-20.2%	
COc1cc(C(=O)N/N=C/C2CC=CCC2)cc(OC)c1OC (centres undefined)	-4.4% [at 36.9 µM]	
CCOC(=O)c1ccc(Nc2nc3ccccc3nc2NS(=O)(=O)c2ccc(Cl)cc2)cc1		14.6 µM (active)

Structure (SMILES)	activity, negative = inhibitor	Potency
COc1ccc(-n2nnnc2-c2cccc(OC)c2)cc1		1.25 µM (active)
Oc1sc(C=Nc2ccc(F)cc2)c2ccccc12		20.6 µM (active)
O=C(CSc1nc2ccccc2s1)c1cc2ccccc2o1	-13%	
COc1cccc(C(=O)Nc2ccc(N3CCCC3)cc2)c1		5.59 µM (active)
O=C(CCl)N1c2ccccc2Oc2ccc3ccccc3c21		14 µM (active)
COc1ccc(NC(=O)c2sc3nc4c(cc3c2N)CN(Cc2ccccc2)CC4)c(OC)c1		18.4 µM (active)
CCOC(=O)c1[nH]c(C)c(C(=O)Nc2ccc(C)cc2C)c1C		2.23 µM (active)
N#Cc1ccc(-c2cccnc2)nc1SCC(=O)c1ccccc1		2.91 µM (active)
CC(=O)c1cccc(NC(=O)C2CCCN(S(=O)(=O)c3cccc4nonc34)C2)c1 (centres undefined)	0.106%	
CCC(=O)Nc1nonc1-c1nc2ccccc2n1Cc1ccccc1		17.7 µM (active)
O=C(NNc1ncc(C(F)(F)F)cc1Cl)c1c(Cl)cccc1Cl		4.44 µM (active)
Nc1ccccc1/C=C/c1ccnc2ccccc12		16.4 µM (active)
O=C1CSC(=S)N1Cc1cccnc1		13 µM (active)
CC(C)COc1ccc(C(=O)N/C(=C/c2cccc([N+](=O)[O-])c2)C(=O)O)cc1	-5.47% [at 36.9 µM]	
CC(C)c1ccc(NC(=O)Nc2cnccn2)cc1		17.7 µM (active)
CN(/N=C/c1ccc(-c2ccc([N+](=O)[O-])cc2)o1)c1ccccc1		1.46 µM (active)
Cc1sc2nc(CSc3nnnn3-c3ccc(Cl)cc3)[nH]c(=O)c2c1C	-21.8%	
O=C(NC(=S)Nc1ccc(-c2ccccc2)cc1)c1ccccc1	10.7%	
COC(=O)c1cc(C(=O)N2CCN(c3ccccc3OC)CC2)cc([N+](=O)[O-])c1		3.96 µM (active)
CN(NC(=O)c1ccccc1)c1nc2ccccc2nc1C(F)(F)F		3.96 µM (active)
